About 83,000 compounds went through this panel and 20% of them were active in at least one assay; those are over-represented in the sample as a whole.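 Percent growth is the endpoint: 0 to 100 indicates growth inhibition (40 means 60% inhibition), 0 means no net growth, and negative values indicate cell death.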 Unmarked numbers belong to inactive results. Active and inactive are the calls of the source. How the source made its calls: active means growth percent below 10; inactive means the rest.

The results in this text go back to PubChem BioAssay (NCI).

Some test systems named below: HCT-15 colon; HT29 colon; SNB-75 CNS; SNB-19 CNS; U251 CNS; PC-3 prostate; SK-MEL-5 melanoma; UACC-62 melanoma; LOX IMVI melanoma; SK-MEL-28 melanoma.
Experiment in all cases: NCI-60 one-dose screen, 48 h (100 = growth as untreated, 0 = no growth, -100 = all killed)
Conditions in all cases: 10 µM

As to `O=c1oc2c3ccc4cnccc4c3[nH]c2c2ccccc12`, the growth was 80.9% in the test on HCT-15 colon; -19.7% (active) in the test with HT29 colon; 14.1% with SNB-75 CNS; 14.6% with SNB-19 CNS; -35% (active) in the test with U251 CNS; 71.4% in the test with PC-3 prostate. Further, the growth is 28.3% in the test with SK-MEL-5 melanoma, 73.2% in the test with UACC-62 melanoma, 13.5% in the test with LOX IMVI melanoma and 5.14% (active) in the test on SK-MEL-28 melanoma.

`O=c1cc(CSc2nnc(-c3ccccc3)n2-c2ccc(F)cc2)c2ccc3ccccc3c2o1`: the growth is 98.2% in the test with HCT-15 colon; 96.4% with HT29 colon; 92.9% in the test with SNB-75 CNS; 99.1% with SNB-19 CNS; 98.8% in the test on U251 CNS; 79% with PC-3 prostate. In addition, the growth is 79% with SK-MEL-5 melanoma, 83.2% in the test with UACC-62 melanoma, 90.3% with LOX IMVI melanoma and 104% in the test on SK-MEL-28 melanoma.

With `COc1cc(C(=O)n2nc(N)c3c(C)cc(C)nc32)cc(OC)c1OC`, the growth with HCT-15 colon is 33.2%; in the test with HT29 colon, 24%; in the test on SNB-75 CNS, 57.9%; with SNB-19 CNS, 98.4%; with U251 CNS it was 72.1%; in the test with PC-3 prostate, 81.2%. The growth in the test on SK-MEL-5 melanoma was 73.8%; with UACC-62 melanoma, 80.5%; with LOX IMVI melanoma, 54%; in the test with SK-MEL-28 melanoma, 97.6%.

In the case of `Cc1ccc(Cl)cc1Nc1nc(C(F)(F)F)ccc1C(=O)N/N=C/c1c(Cl)cccc1Cl`, the growth in the test on HCT-15 colon is 10.4%; in the test with HT29 colon, 16.6%; with SNB-75 CNS, 26.1%; with SNB-19 CNS it was 10.6%; in the test on U251 CNS it was 2.72% (active); in the test on PC-3 prostate, -18.2% (active). The growth in the test on SK-MEL-5 melanoma was -74.4% (active); in the test on UACC-62 melanoma, -17.6% (active); in the test on LOX IMVI melanoma, -22.3% (active); with SK-MEL-28 melanoma, 18.7%.

Regarding `O=C1CC[C@@H](C(=O)N[C@H]2CSSC[C@@H](C(=O)NCCc3ccccc3)NC(=O)[C@H](Cc3ccccc3)NC(=O)[C@@H]3CCCN3C(=O)[C@@H]3CCCN3C2=O)N1`, the growth in the test on HCT-15 colon was 102%; with HT29 colon it was 102%; in the test on SNB-75 CNS it was 92.7%; in the test on SNB-19 CNS it was 102%; in the test on U251 CNS, 96.8%; with PC-3 prostate it was 84.1%. In addition, the growth in the test with SK-MEL-5 melanoma is 100%; in the test on UACC-62 melanoma it was 94.6%; in the test on LOX IMVI melanoma, 94.1%; in the test with SK-MEL-28 melanoma, 102%.

On to `Cc1nc2ccc(-n3c(-c4ccc(Cl)cc4)nc4ccccc4c3=O)cc2n1Cc1ccccc1`, for which the growth is 77% with HCT-15 colon; 95.6% in the test with HT29 colon; 95.9% with SNB-75 CNS; 108% in the test with SNB-19 CNS; 89.1% with U251 CNS; 58.6% in the test with PC-3 prostate. The growth with SK-MEL-5 melanoma is 66.7%; in the test with UACC-62 melanoma it was 78.4%; with LOX IMVI melanoma it was 91.9%; in the test with SK-MEL-28 melanoma, 107%.

For `C=C1C(=O)O[C@H]2[C@H]1CC/C(COC(=O)OCCCCCOC(=O)OC/C1=C/CC[C@@]3(C)O[C@H]3[C@H]3OC(=O)C(=C)[C@@H]3CC1)=C\CC[C@@]1(C)O[C@@H]21`, the growth in the test with HCT-15 colon was -87.7% (active); with HT29 colon it was -85.6% (active); in the test with SNB-75 CNS, 80.3%; with SNB-19 CNS it was 25.7%; with U251 CNS it was 4.2% (active); in the test on PC-3 prostate, -25.9% (active). Moreover, the growth in the test on SK-MEL-5 melanoma was -78.8% (active); in the test with UACC-62 melanoma, -26.4% (active); in the test with LOX IMVI melanoma, -90.1% (active); with SK-MEL-28 melanoma it was -11% (active).

With `COC(=O)[C@]12CC[C@@H](C)[C@H](C)[C@@H]1C1=CC[C@@H]3[C@@]4(C)CC(=O)[C@H](O)[C@@]5(C)COC(=C45)C[C@@]3(C)[C@]1(C)CC2`, the growth with HCT-15 colon was -69.7% (active); in the test on HT29 colon, -61.2% (active); in the test on SNB-75 CNS, -32.6% (active); in the test with SNB-19 CNS, -54.1% (active); with U251 CNS it was -88.7% (active); in the test on PC-3 prostate it was -32.3% (active). For the same compound, the growth was -97.2% (active) in the test on SK-MEL-5 melanoma, -75.3% (active) in the test on UACC-62 melanoma, -80.7% (active) in the test on LOX IMVI melanoma and -41.8% (active) with SK-MEL-28 melanoma.

Regarding `Cn1c([N+](=O)[O-])cnc1/C=C1\Oc2ccc(Br)cc2C1=O`, the growth was -40.8% (active) with HCT-15 colon; -31.4% (active) with HT29 colon; 8.51% (active) in the test with SNB-75 CNS; 1.52% (active) in the test with SNB-19 CNS; -29.6% (active) with U251 CNS; -24.7% (active) with PC-3 prostate. The growth is -89.2% (active) with SK-MEL-5 melanoma, -73.7% (active) in the test on UACC-62 melanoma, -52.3% (active) with LOX IMVI melanoma and -13.7% (active) in the test on SK-MEL-28 melanoma.

Turning to `COc1ccc(-c2[nH]ncc2/C=C/c2cc(C(F)(F)F)[nH]c(=O)n2)cc1`, the growth in the test with HCT-15 colon was 97%; in the test with HT29 colon, 99.1%; with SNB-75 CNS, 88%; in the test on SNB-19 CNS, 91%; in the test with U251 CNS, 88.5%; in the test on PC-3 prostate it was 98.7%. In addition, the growth is 93.7% in the test with SK-MEL-5 melanoma, 102% in the test on UACC-62 melanoma, 87.4% with LOX IMVI melanoma and 114% in the test on SK-MEL-28 melanoma.

`O=C1/C(=C/c2ccc(O)cc2)CSc2ccc(Cl)cc21`: the growth in the test on HCT-15 colon was 53.9%; with HT29 colon, 69.3%; in the test with SNB-75 CNS it was 93.8%; in the test on SNB-19 CNS, 88.4%; in the test on U251 CNS, 74.8%; with PC-3 prostate it was 58.9%. Also, the growth with SK-MEL-5 melanoma was 80.9%; with UACC-62 melanoma, 71.8%; with LOX IMVI melanoma, 49.3%; in the test on SK-MEL-28 melanoma it was 107%.

On to `COc1ccc(-n2nnc3c(sc4ccccc43)c2=O)cc1`, for which the growth with HCT-15 colon is 102%; with HT29 colon, 43.8%; in the test on SNB-75 CNS, -9.25% (active); in the test with SNB-19 CNS, 33.7%; with U251 CNS it was 18.9%; in the test with PC-3 prostate it was 73%. The growth in the test with SK-MEL-5 melanoma is 74.5%; in the test with UACC-62 melanoma it was 93.9%; in the test on LOX IMVI melanoma it was 74.4%; in the test on SK-MEL-28 melanoma it was 82.8%.

On to `C#C[C@]1(O)CC[C@H]2[C@@H]3CC[C@H]4CC(F)(F)CC[C@]4(C)[C@H]3CC[C@@]21C`, for which the growth with HCT-15 colon was 94.6%; with HT29 colon, 64.1%; with SNB-75 CNS, 70.5%; in the test with SNB-19 CNS, 80.3%; with U251 CNS it was 73.3%; in the test on PC-3 prostate, 70.7%. Besides, the growth with SK-MEL-5 melanoma was 94.3%; in the test with UACC-62 melanoma, 78.8%; in the test on LOX IMVI melanoma, 89.1%; in the test with SK-MEL-28 melanoma, 74.4%.
